# From PubChem BioAssay
# Compounds with a hit are over-represented: about 8% of the library has one in this group of screens.
# HCV inh: inhibitors of hepatitis C virus infection; Huh7.5.1 HCVcc-Cre infection, luciferase reporter, 44 h; Potency, µM (highest dose often 41.8 µM), without a hit: at the highest dose activity change, negative = inhibition, actives largely listed as inhibitors; 340,000 compounds, 3.4% hits; AID 651820; active = well fitted inhibition curve with a large enough effect; inconclusive = small, poorly fitted or top-dose-only effect, or another doubt; inactive = no such curve, though single readings can be large or run the other way; note: potency is the fitted concentration of half-maximal effect; % is set by controls: 0 for no effect and ±100 for the full control effect
#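 Luciferase read-out (15 sec integration) after a 15 min room-temperature substrate step quantifies HCVcc-Cre infection. Cells, 1,000 per well, had compound added 4 h post-plating, then virus at ~0.5 moi, and were cultured 44 h.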
# LASV entry inh: inhibitors of Lassa virus binding or cell entry; 300,000 compounds, 1.2% hits; Lassa virus pseudotype entry inhibition, cell reporter; Potency, µM (doses to about 37.9 µM), for inactives: at the top dose activity change, negative = inhibition, usual class: inhibitors; AID 540256; calls by dose curve; tested in HEK293 cells; note: potency is the fitted concentration of half-maximal effect; % is set by controls: 0 for no effect and ±100 for the full control effect; nearly all actives have a fitted effect of over 50% in size
# Marburg entry inh: Marburg virus entry inhibition; 300,000 compounds, 1.8% hits; AID 540276; Potency, µM (highest dose often 37.8 µM), for inactives: top-dose activity change, negative = inhibition, actives largely listed as inhibitors; Marburg virus pseudotyped entry inhibition, cell reporter; calls by dose curve; tested in HEK293 cells; note: potency is the fitted concentration of half-maximal effect; % is set by controls: 0 for no effect and ±100 for the full control effect
# HCMV inh: blocks human cytomegalovirus replication; HFF cells, HCMV-luciferase reporter, 72 h; active compounds read low; activity change, negative = inhibition, % at 57.5 µM; 410,000 compounds, 4.5% hits; AID 1259415; in the data active = activity change below about -60%; inconclusive = no clear call, values can overlap the other calls; inactive = above about -39%; note: % is set by controls: 0 for no effect and ±100 for the full control effect
#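 After 16 h attachment at 37C, HFF cells received test compound and HCMV-luciferase (1 PFU/cell); reporter luminescence read 72 h later, data normalized against buffer-only and known inhibitor Salinomycin.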
# SARS PLpro yeast: blocks SARS-CoV papain-like protease in a yeast assay; AID 485353; Potency, µM (doses to about 32.9 µM), for inactives: top-dose activity, positive = growth rescue, usual class: activators; 330,000 compounds, 0.19% hits; S. cerevisiae expressing SARS-CoV PLpro, growth rescue; calls by dose curve; note: potency is the fitted concentration of half-maximal effect; 0% is about no effect; nearly all actives have a fitted effect of over 55% in size
# FMDV inh: foot and mouth disease virus antiviral activity; FMDV antiviral cell-based qHTS; Potency, µM (highest dose often 57.9 µM), without a hit: top-dose activity change, negative = inhibition, actives largely listed as inhibitors; 410,000 compounds, 1.2% hits; calls by dose curve; tested in HEK293T cells; note: read-out not given here; potency is the fitted concentration of half-maximal effect; % is set by controls: 0 for no effect and ±100 for the full control effect; nearly all actives have a fitted effect of over 45% in size
# Starred values were filed as active, the others as inactive; ? = inconclusive; nt = no result shown; [ ] = remark or other dose.
SMILES,HCV inh,LASV entry inh,Marburg entry inh,HCMV inh,SARS PLpro yeast,FMDV inh
COc1ccc(OC)c(NC(=O)CN(Cc2ccc(F)cc2)C2CCCCC2)c1,?,?,?,-93.2*,-4.8%,?
Cn1c(/C(C#N)=C/C2CC=CCC2)nc2ccccc21 (stereo not drawn),5.3%,-21.6%,-28.5%,-15.8,1.2%,nt
O=c1c2ccccc2nc(/C=C/c2ccc([N+](=O)[O-])o2)n1CCCO,2.24µM*,4.47µM*,2µM*,-107.6*,-25.9%,?
CCOc1ccccc1NC(=O)c1cc(SC)ccc1Cl,22.4µM*,-24.5%,?,-27.4,-5.6%,-4.9%
Cc1cc(C)c(S(=O)(=O)/N=C2\C=C(Nc3ccc(C(=O)O)cc3)C(=O)c3ccccc32)c(C)c1,?,?,5.62µM*,-85.2*,-11.7%,?
Cn1nc(C(F)(F)F)c(C#N)c1N1CCN(c2ccc(F)cc2)CC1,?,-8.5%,-17.4%,-72.6*,-31.9%,?
COc1ccc(-c2csc(NC(=O)Cc3ccccc3F)n2)cc1OC,10µM*,nt,?,?,-42.1%,-26.9%
COc1cc(NC(=O)Cn2nnnc2-c2ccccc2F)cc(OC)c1OC,nt,13.7%[46.1 µM],-2.2%[46.1 µM],-24.1,nt,-10.3%
CC(C)(C)c1ccc(C(=O)NCC(c2cccnc2)N2CCc3ccccc3C2)cc1 (stereo not drawn),nt,1.1%[46.1 µM],nt,?,nt,?
Cc1ccc(NC(=O)CNCc2ccccc2)c(Br)c1,-4.3%,nt,6.3%[46.1 µM],10.4,4.8%,47.7%
Cc1nc(NC(=O)CC(C)C)sc1-c1csc(Nc2ccc(Cl)cc2Cl)n1,-28.2%,nt,nt,?,-8.8%,-9.5%
O=C(Nc1sc2c(c1-c1nc3ccccc3[nH]1)CCCC2)C1CCCC1,?,10.5%,-11.5%,-13.3,-1.5%,-2.4%
Cc1ccc(NC(=O)NC(=O)CN2CCN(c3ccc(O)cc3)CC2)c(C)c1,?,-25.7%[46.1 µM],-0.7%[46.1 µM],-80.7*,-5.2%,-4.6%
COc1ccc(/C=C/c2c([N+](=O)[O-])c(=O)n(C)c(=O)n2C)cc1,1.7%,nt,-6.7%[46.1 µM],10.3,0.0%,-1.4%
CC(=O)Oc1ccc(-c2ccc(C(=O)NCCc3ccc(S(N)(=O)=O)cc3)cc2)cc1,5.9%,-10.0%[46.1 µM],?,-0.9,2.0%,-15.1%
O=C(Nc1ccc(CN2CCOCC2)cc1)c1cc2ccccn2n1,1.8%,6.51µM*,?,70.1,12.9%,-66.3%
C=CC[C@@H]1C=C[C@H](ON=C[C@@H](C)[C@H](OCc2ccccc2)C(C)C)[C@H](CO)O1,nt,?,-10.4%[14.2 µM],nt,nt,nt
Nc1ccn([C@@H]2O[C@H](CNC(=O)[C@H]3CCC(=O)N3)[C@@H](O)[C@H]2O)c(=O)n1,nt,nt,nt,-5.5,nt,-2.6%
S=C(NC1CCCC1)N1CCN(C/C=C/c2ccccc2)CC1,10µM*,-20.7%[46.1 µM],?,-64.3*,-0.8%,?
COc1ccc(-c2csc(NC(=O)C3CC(=O)N(Cc4ccccc4)C3)n2)cc1OC (stereo not drawn),?,-18.3%,?,12.2,-2.1%,31.6µM*
COC(=O)C1=C(C)NC(=O)NC1c1cn(-c2ccccc2)nc1-c1ccc(OC)c(Br)c1 (stereo not drawn),nt,-28.1%[46.1 µM],?,12.3,nt,3.5%
O=C(/C=C/c1ccccc1)NC(=S)Nc1ccc(CN2CCOCC2)cc1,-18.4%,1.5%,?,-75.7*,-1.5%,?
COc1ccc(OCC(=O)Nn2c(-c3ccc(C)cc3)nc3ccccc3c2=O)cc1,7.0%,2.0%,-2.1%,2.2,21.9%,?
O=C(Nc1ccccc1)[C@H]1[C@H](CO)[C@H]2Cn3c(cccc3=O)[C@H]2N1C(=O)C1CC1,nt,nt,nt,42.5,nt,nt
O=S(=O)(NCc1ccncc1)c1ccc(S(=O)(=O)NCC2CCCO2)cc1 (stereo not drawn),12.6µM*,?,?,-38.8,6.1%,nt
SMILES,HCV inh,LASV entry inh,Marburg entry inh,HCMV inh,SARS PLpro yeast,FMDV inh
O=C(COc1ccc(Cl)cc1Cl)Nc1ccccc1F,-9.0%,7.08µM*,-47.6%,90.6,nt,-25.0%
CCc1cc(=O)oc2cc(C)cc(OCC(=O)NC(Cc3c[nH]c4ccc(O)cc34)C(=O)O)c12 (stereo not drawn),-0.7%,nt,nt,6.2,1.1%,-18.3%
CN(Cc1ccccc1)Cc1cc(=O)oc2ccccc12,nt,?,nt,19.0,nt,18.2%
CC(=O)N1CCc2cc(CNC(=O)Nc3ccccc3C(F)(F)F)ccc21,nt,20.0%[46.1 µM],nt,10.2,nt,51.3%
Cc1onc(-c2ccccc2Cl)c1C(=O)NCc1nc(-c2ccc(C(F)(F)F)cc2)no1,?,10µM*,?,-30.7,-10.3%,?
Cc1ccc(C)c(NC(=O)c2ccccc2NS(=O)(=O)c2cc([N+](=O)[O-])ccc2C)c1,8.91µM*,?,4.11µM*,-86.6*,-12.4%,?
Cc1cc(C)c(NC(=O)CSc2ncc(S(=O)(=O)c3ccc(C(C)(C)C)cc3)c(=O)[nH]2)c(C)c1,nt,nt,12.1%[46.1 µM],20.0,nt,-26.0%
COc1ccccc1C(=O)N1CCCC1(C#N)c1ccccc1 (stereo not drawn),7.2%,0.7%,?,-11.0,0.3%,-4.1%
CCN(CC)c1ncnc2c1sc1nc(N3CCOCC3)c3c(c12)CCC3,nt,nt,-1.9%,nt,-8.7%,nt
CC(N)c1csc(NC(=O)Nc2cccc(C(F)(F)F)c2)n1 (stereo not drawn),nt,nt,nt,-68.2*,nt,-16.2%
Oc1ccc(CNc2ccc(F)cc2)c2cccnc12,?,?,?,-14.0,11.9%,-28.0%
O=C(COc1ccc2c3c(c(=O)oc2c1)CCCC3)N1CCN(c2ccc(F)cc2)CC1,10µM*,nt,nt,0.0,-2.8%,-26.2%
Cn1c(=O)c2cc(NC(=O)Nc3cccnc3)ccc2n1Cc1ccc(Cl)cc1,nt,nt,nt,-96.6*,nt,6.8%
COc1ccc(S(=O)(=O)N(CC(=O)NCCSc2ccccc2)c2ccc(C)cc2)cc1,nt,-27.0%[46.1 µM],-23.6%[46.1 µM],3.6,nt,-9.6%
Fc1ccccc1CNc1nc(-c2cccnc2)nc2ccccc12,35.5µM*,?,?,11.8,-4.3%,3.1%
O=C(COc1ccc2ccc(=O)oc2c1)NCCc1c[nH]c2ccc(F)cc12,-21.4%,nt,nt,-34.7,0.7%,?
Cc1cc(NC(=O)CN(C)S(=O)(=O)c2ccc3c(c2)CCC(=O)N3)ccc1Br,nt,-27.5%[46.1 µM],?,?,nt,14.1µM*
Cn1nnnc1SCCNCc1ccc(OCc2ccccc2)cc1,nt,-4.9%[46.1 µM],?,-0.6,nt,-4.5%
COc1cc(/C=C2\SC(=S)N(N(C)c3ccccc3)C2=O)ccc1O,34.6%,nt,nt,-101.1*,0.9%,-2.8%
Cc1ccc(OCC(=O)N2CCN(c3nnc(-c4ccc(C)cc4)c4ccccc34)CC2)cc1,8.91µM*,?,4.11µM*,-98.7*,-0.4%,?
C[N+]1(Cc2ccccc2)CCC(C(=O)OCC2CCCC2)CC1 (stereo not drawn),nt,nt,nt,nt,nt,-9.4%
COc1cccc(N2CCN(C(=O)c3ccc(CS(=O)c4ccccc4Cl)o3)CC2)c1 (stereo not drawn),?,nt,nt,-95.6*,4.7%,-8.7%
